The values below come from ChEMBL document CHEMBL1201862, “PubChem BioAssay data set” (2004).

The structures appear in SMILES notation. Hit rate of the full screen: of about 350,000 compounds, about 1,200 (0.34%) were called active. Roughly 3% stayed inconclusive and do not appear here. No cut-off for these calls is given here. Only a selection was taken, and actives are over-represented in it overall.

Chain of DNA repair nuclease/redox regulator APEX1 (Homo sapiens) (P27695 whole entry): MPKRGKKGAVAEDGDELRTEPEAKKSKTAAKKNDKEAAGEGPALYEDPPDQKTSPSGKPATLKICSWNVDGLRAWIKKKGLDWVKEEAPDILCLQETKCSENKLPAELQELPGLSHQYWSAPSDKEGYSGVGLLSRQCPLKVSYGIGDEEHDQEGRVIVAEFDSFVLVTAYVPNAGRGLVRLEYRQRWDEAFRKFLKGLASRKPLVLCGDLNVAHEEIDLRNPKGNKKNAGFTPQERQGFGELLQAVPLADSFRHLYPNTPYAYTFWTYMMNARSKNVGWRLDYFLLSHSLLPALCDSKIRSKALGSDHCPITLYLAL

The assay concerns the target DNA repair nuclease/redox regulator APEX1 (Homo sapiens) (UniProt P27695). The assay can be described thus: qHTS Assay for Inhibitors of the Human Apurinic/apyrimidinic Endonuclease 1 (APE1). It counts as functional.
Consider `O=C(Cn1c(=S)[nH]c2ccccc2c1=O)N1CCN(c2ccc(F)cc2)CC1`, for which the Potency is 794 µM (active).

On to `CC(=O)OCC(NC(=O)C(Cc1c[nH]c2ccccc12)NC(=O)OC(C)(C)C)C1OC(n2cc(C)c(=O)[nH]c2=O)C(OC(C)=O)C1OC(C)=O` (stereo not drawn), for which the Potency result was “inactive”.

With `O=C(O)c1cc(-c2ccc(F)cc2F)ccc1O`, the Potency entry is “inactive”.
